Assay outcomes as filed in PubChem.
DRD3 agonist = D3 dopamine receptor (human) agonism; AID 652048; max activation, %; D3R DiscoveRx beta-arrestin cells, luminescence, 90 min; P35462; 0.58% of 410,000 active; in the data active means max activation above about 30%; further: 0% is about no effect
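Agonist mode: compounds and dopamine controls were applied to plated cells for 90 min at 37 degrees C after an overnight attachment at 1500 cells/well. Luminescent read-out followed 30 - 60 minutes at room temperature with DiscoveRx detection reagent.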
DRD3 antagonist = D3 dopamine receptor (human) antagonism | max response, negative = inhibition, % | D3R cells, DiscoveRx beta-arrestin luminescence, antagonist mode; active compounds read low | AID 652054 | 2.5% of 360,000 active; in the data active means max response below about -50%; inconclusive means no clear call, values can overlap the other calls; further: on the % scale 0 is the no-effect control and ±100 the full control effect
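Cells plated overnight at 1500 cells/well, then exposed to library compounds with dopamine controls for 90 minutes at 37 degrees C. DiscoveRx reagent added for 30–60 minutes at room temperature; luminescence read, quantitative HTS format.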
GLP1R ag = GLP-1 receptor (human) agonism; HEK293 GLP-1R CRE-luciferase, luminescence, 4-6 h; cells express a hypersensitive GLP-1R form; P43220; AID 624172; 0.007% of 380,000 active; Potency, µM (titrated, usually from 45.6 µM), inactives show top-dose activation, hits mostly activators; further: potency means the concentration at half of the fitted maximal effect; % of control where 0% means no effect
Target sequence (P43220 whole entry, looked up): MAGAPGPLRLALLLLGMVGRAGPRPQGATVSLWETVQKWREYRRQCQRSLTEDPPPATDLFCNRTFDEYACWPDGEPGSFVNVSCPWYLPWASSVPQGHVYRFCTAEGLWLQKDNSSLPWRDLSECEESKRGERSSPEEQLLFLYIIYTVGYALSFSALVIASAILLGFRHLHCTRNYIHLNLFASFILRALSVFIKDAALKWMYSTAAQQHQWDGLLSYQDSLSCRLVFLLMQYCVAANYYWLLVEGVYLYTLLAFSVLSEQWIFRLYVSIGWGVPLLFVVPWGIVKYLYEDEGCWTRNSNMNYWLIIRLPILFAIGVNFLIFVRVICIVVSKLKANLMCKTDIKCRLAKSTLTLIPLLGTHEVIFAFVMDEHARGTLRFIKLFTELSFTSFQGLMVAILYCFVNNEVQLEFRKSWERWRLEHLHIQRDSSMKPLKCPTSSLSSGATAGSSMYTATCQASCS
GLP-1R inv ag = GLP-1 receptor (human) inverse agonism; HEK293 GLP-1R CRE-luciferase, luminescence, 24 h; GLP-1R form is constitutively active; 1.6% of 410,000 active; P43220; AID 624417; Potency, µM (series often up to 38.3 µM), without a hit: top-dose activity change, negative = inhibition, usual class: inhibitors; further: potency means the concentration at half of the fitted maximal effect; on the % scale 0 is the no-effect control and ±100 the full control effect; nearly all actives have a fitted effect of over 55% in size
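Assay principle: reduced luminescence from a cAMP-responsive reporter in HEK293 cells co-expressing a constitutively active GLP-1R. Conditions: 24 hr compound incubation, 37 deg C, 5% CO2.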
* = called active by the depositor; ? = inconclusive; / = not tested or not shown. Hits are enriched below; roughly 4.3% of the tested compounds scored in any of these assays. Unless noted, the call rests on the fitted dose curve; in most records, active means well fitted curve in the direction sought with a large enough effect; inconclusive means small, poorly fitted or top-dose-only effect, or another doubt; inactive means no such curve, though single readings can be large; an effect the other way counts as inactive or inconclusive.

SMILES | DRD3 agonist | DRD3 antagonist | GLP1R ag | GLP-1R inv ag
CCSc1nnc(NC(=O)NC(CC)(C(F)(F)F)C(F)(F)F)s1 | 5.9 | 29.5 | -30.4% | 7.08µM*
O=C1NN=C(c2ccc(Cl)cc2)CC1c1cccc(Cl)c1 (stereo not given) | 9.0 | -60.6* | 7.5% | ?
O=C(c1ccccc1)C(CN1CCCCC1)c1ccccc1 (stereo not given) | -31.9 | -76.9* | -7.4% | 2.82µM*
O=C(CSc1nc2c([nH]c3ccccc32)c(=O)n1-c1ccccc1F)Nc1cccc(C(F)(F)F)c1 | 0.7 | / | 3.0% | 11.2µM*
CCCNCC1C(Oc2ccc(Cl)cc2Cl)C(=O)N1c1cccc(C)c1C (stereo not given) | 0.3 | ? | 0.0% | ?
CC1CCC(C(=O)NC(C(=O)OCC(=O)c2ccccc2)C(C)C)CC1 (stereo not given) | -12.4 | / | 0.0% | -11.1%
COc1ccc(C(=O)Nc2cc(-c3nc4ncccc4o3)ccc2C)cc1Br | 5.8 | / | / | 6.9%
CC(C)(C)SCCNC(=O)c1ccc(CN2CCc3ccccc3C2)cc1 | -39.2 | -74.0* | 20.8% | ?
O=S1(=O)c2cccc3cccc(c23)N1CCCN1CCN(c2ccc(F)cc2)CC1 | -13.1 | / | -3.0% | /
CC(C)(C)N1C(=O)[C@H]2[C@@H](c3ccc(Br)cc3)N3C(=O)N(c4cccc(F)c4)C(=O)[C@@]3(Cc3ccccc3)[C@H]2C1=O | 24.0 | 6.7 | -0.1% | ?
NS(=O)(=O)c1ccc(NC(=O)Nc2ccc(C(F)(F)F)cc2)cc1 | 7.3 | 5.6 | 4.9% | 5.01µM*
CC(C)(C)OC(=O)C[C@H]1C/C=C\C[C@@H](CC(=O)N(CCO)Cc2ccccc2)C(=O)NC[C@H](c2ccccc2)OC1=O | -1.0 | 1.4 | -3.5% | -11.6%
Cc1ccccc1N1CCN(S(=O)(=O)c2nnc(NC(=O)c3ccc(C(C)C)cc3)s2)CC1 | 9.5 | / | / | -7.8%
O=C(NCc1ccc2c(c1)OCO2)c1ccc(CN2CCc3ccccc3C2)cc1 | -13.7 | ? | -11.1% | ?
Cc1cc(C)c(S(=O)(=O)Nc2cc(SCC(=O)O)c(O)c3ccccc23)cc1C | -10.1 | -54.3* | -3.1% | -0.3%
O=C(CN1CCC(n2nnc3ccccc32)CC1)Nc1ccc2c(c1)CCC2 | -6.5 | -65.1* | 15.5% | ?
O=S(=O)(c1ccc2[nH]c3c(c2c1)CCCC3)N1CCN(c2cccc(C(F)(F)F)c2)CC1 | 3.4 | / | / | 10µM*
CC(=O)NCCNC(=O)C1(C)Cc2c(-c3ccccc3)ccnc2O1 (stereo not given) | -3.2 | 0.0 | -6.4% | 28.4%
CCOC(=O)c1c(NC(=O)Cc2ccccc2)sc2c1CCN(CC)C2 | -14.5 | -64.2* | ? | ?
CCN(CC)CCSc1nnc2c3cc(F)ccc3n(Cc3ccccc3)c2n1 | -20.0 | ? | 17.3% | ?
CN(C)C=NC(=O)c1[nH]c2ccc(Cl)cc2c1-c1ccccc1 | 2.9 | -9.8 | 17.7% | 11.2µM*
Cc1c(N=NC2=C(O)CC(C)(C)CC2=O)c(=O)n(-c2ccccc2)n1C | -44.7 | -62.7* | -2.3% | -12.0%
COc1ccc(C(CNC(=O)c2cccc(S(=O)(=O)N3CCCC(C)C3)c2)N(C)C)cc1 (stereo not given) | -27.0 | -65.0* | 8.9% | ?
CC(C)c1ccccc1OCCCCCN1CCOCC1 | -15.3 | -53.7* | 0.0% | ?
CC1(Oc2cccc(F)c2)CCN(Cc2ccc(-c3ccccn3)cc2)C1 (stereo not given) | -26.6 | -67.2* | -6.3% | -16.6%
SMILES | DRD3 agonist | DRD3 antagonist | GLP1R ag | GLP-1R inv ag
COc1ccc(-n2ccnc(NCc3ccc(Cl)cc3)c2=O)cc1 | -15.2 | / | / | 24.3%
Cn1c(CCCNC(=O)c2ccccc2)nc2ccccc21 | 0.3 | -53.9* | 17.8% | 2.1%
Cc1ccc(NC(=O)CSc2nnnn2C)cc1S(=O)(=O)N(C)C | -3.8 | -19.9 | -9.1% | 9.6%
CSc1ncc(Cl)c(C(=O)Nc2ccc(S(=O)(=O)N3CCC(C)CC3)cc2)n1 | 4.4 | / | / | ?
CC(Sc1ncc(S(=O)(=O)c2ccc(C(C)C)cc2)c(N)n1)C(=O)Nc1ccccc1 (stereo not given) | 6.7 | / | -4.5% | ?
Cc1c(Br)c([N+](=O)[O-])nn1C(C)C(=O)N1CCCc2ccccc21 (stereo not given) | -2.0 | 16.7 | -3.7% | 10µM*
CN(C)Cc1c(C(=O)Nc2ccccc2)[nH]c2ccccc12 | -45.2 | -57.3* | 32.2% | -13.9%
O=C1[C@H]2CCCC[C@H]2C(=O)N1CCCCN1CCN(c2nsc3ccccc23)CC1 | -57.4 | -116.0* | 2.7% | ?
CCCCn1nnnc1SCC(=O)NC1CCCCC1 | 2.2 | 7.3 | 18.5% | 11.8%
O=C(NC1(C(F)(F)F)N=C(c2ccccc2)N(Cc2ccccc2)C1=O)c1ccc(F)cc1 (stereo not given) | -5.6 | / | -2.6% | ?
CC(CCc1ccc2c(c1)OCO2)NN (stereo not given) | -3.3 | / | -6.7% | /
OCCN1CCN(CC(O)COc2ccc(-c3ccccc3)cc2)CC1 (stereo not given) | 2.5 | -62.1* | -0.5% | ?
O=C1CCN(Cc2ccccc2)C=C1c1cccc(O)c1 | 13.1 | -8.7 | -1.0% | 3.3%
COc1ccccc1CNC(=O)Cc1csc2nc(-c3ccccc3)cn12 | 5.7 | / | / | 5.9%
COc1ccc(-n2cnc3cc(NS(=O)(=O)c4ccccc4)ccc32)cc1 | 5.2 | -87.1* | ? | 3.9%
COc1ccc2ncc3c(-c4ccccc4)nn(-c4ccc(C)c(C)c4)c3c2c1 | 2.7 | / | 0.8% | -9.1%
Cc1ccc(CSc2nc3c(c(N(C)C)n2)CCCC3)cc1 | 0.8 | ? | 5.2% | 11.2µM*
O=C(Nc1cccc(C(F)(F)F)c1)Nc1ccc2snnc2c1 | 5.4 | / | -5.5% | 11.2µM*
O=C(Cn1cnnn1)N[C@@H]1C(=O)N2C(C(=O)O)=C(CSc3nncs3)CS[C@H]12 | -0.3 | / | -1.3% | /
Cc1cccc(C(=O)N2CCc3cc(CNC(=O)COc4ccc(Cl)cc4)ccc32)c1 | -8.8 | / | / | 4.8%
O=[N+]([O-])c1ccc(Nc2ccccc2)c2nonc12 | -7.0 | -24.1 | -7.7% | -2.4%
Cc1oc(-c2ccc(C(=O)NCCC(C)C)cc2)nc1CS(=O)(=O)c1ccccc1 | -23.2 | / | / | -7.8%
C(=C\c1ccccc1)/CN1CCN(C(c2cccc3ccccc23)c2nnnn2Cc2ccccc2)CC1 (stereo not given) | -11.3 | ? | -0.6% | ?
O=C(Nc1ccc2c(c1)OCCO2)C(CCc1ccccc1)N1CCN(C/C=C/c2ccccc2)CC1 (stereo not given) | -6.8 | -108.7* | 3.5% | ?
NNC(=O)c1cc2ccccc2[nH]1 | -9.5 | -52.0* | 11.2% | ?
